Laboratory results from paper PMC4336329 (PLoS ONE, 2015).
The whole screen tested about 310,000 compounds, of which about 14,000 (4.5%) showed an effect of 50% or more. The effect is printed as a negative number. The full list was thinned out, with strong results kept by preference.

molecular target: human ether-à-go-go-related gene (hERG) potassium channel (human, UniProt Q12809); assay: primary screen, population patch clamp on CHO cells stably expressing hERG; higher = less effect of the substance
Sequence (Q12809 whole entry, looked up): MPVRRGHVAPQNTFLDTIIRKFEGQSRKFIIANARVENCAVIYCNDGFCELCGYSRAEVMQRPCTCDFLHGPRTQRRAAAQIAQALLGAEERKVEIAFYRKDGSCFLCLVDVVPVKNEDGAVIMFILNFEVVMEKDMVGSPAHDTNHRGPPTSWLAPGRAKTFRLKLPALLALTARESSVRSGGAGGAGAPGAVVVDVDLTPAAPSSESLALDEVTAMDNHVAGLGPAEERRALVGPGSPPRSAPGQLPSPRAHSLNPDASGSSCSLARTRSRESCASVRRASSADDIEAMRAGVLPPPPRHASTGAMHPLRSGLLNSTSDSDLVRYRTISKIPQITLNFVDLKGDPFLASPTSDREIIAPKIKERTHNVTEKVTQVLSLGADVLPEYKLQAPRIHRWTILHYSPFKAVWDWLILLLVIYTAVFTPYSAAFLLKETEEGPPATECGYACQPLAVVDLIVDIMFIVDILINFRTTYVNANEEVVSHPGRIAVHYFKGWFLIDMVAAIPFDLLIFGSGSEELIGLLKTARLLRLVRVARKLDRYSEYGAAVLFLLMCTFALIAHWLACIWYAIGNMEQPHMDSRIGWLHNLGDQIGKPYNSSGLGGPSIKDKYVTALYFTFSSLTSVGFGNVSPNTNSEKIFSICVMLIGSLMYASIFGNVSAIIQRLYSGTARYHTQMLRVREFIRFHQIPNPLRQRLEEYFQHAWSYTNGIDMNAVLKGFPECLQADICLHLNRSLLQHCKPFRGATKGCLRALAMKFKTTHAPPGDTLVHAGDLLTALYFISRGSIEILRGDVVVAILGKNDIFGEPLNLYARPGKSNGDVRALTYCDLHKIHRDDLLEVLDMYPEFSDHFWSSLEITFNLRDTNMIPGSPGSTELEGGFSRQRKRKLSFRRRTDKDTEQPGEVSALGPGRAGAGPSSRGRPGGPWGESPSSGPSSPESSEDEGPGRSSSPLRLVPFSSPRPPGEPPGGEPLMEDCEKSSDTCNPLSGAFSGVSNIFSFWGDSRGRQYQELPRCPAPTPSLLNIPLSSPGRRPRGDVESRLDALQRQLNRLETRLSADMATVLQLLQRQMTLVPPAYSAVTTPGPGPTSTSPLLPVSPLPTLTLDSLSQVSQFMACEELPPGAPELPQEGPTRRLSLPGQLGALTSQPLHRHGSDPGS
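Also: peak tail current of the secondary pulse compared with the same well before compound.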

SMILES | hERG current change (%, negative = inhibition) at 10uM [%]
CCOc1ccc(CN2CCCC(N3CCN(c4ccc(OC)cc4)CC3)C2)cc1 (stereo not shown) | -64
CSc1ccccc1OCc1cc(C(=O)N2CCC[C@H]2C(N)=O)no1 | 5.26
CC(=O)C1=C(C)NC(SCC(N)=O)=C(C#N)C1C (stereo not shown) | 8.65
Cn1cnnc1SCC(=O)Nc1cc(S(=O)(=O)N2CCCCCC2)ccc1Cl | -17.8
O=C(C[n+]1cc(-c2ccccc2)n2c1CCC2)Nc1nc(-c2ccc(F)cc2)cs1.[Cl-] | -20.3
COc1ccccc1C1CCN(Cc2ccc(Cl)c(Cl)c2)CC1 | 12.3
COC(=O)C1=C(C(=O)OC)[C@@H]2N(C)c3ccccc3[C@@]23C[C@@H](C(=O)OC)N(C(=O)c2cccs2)C3=N1 | -10.1
COc1ccc(N(CC(=O)N2CCN(c3ccc(Cl)cc3)CC2)S(=O)(=O)c2c(C)n[nH]c2C)cc1 | -10.1
CCOc1ccccc1CN1CCC(n2nccc2NC(=O)CCCc2ccccc2)CC1 | -83.7
COc1ccc(C(CCN2CCN(c3ccccc3)CC2)c2c(OC)cc(OC)c3c(-c4ccccc4)cc(=O)oc23)cc1 (stereo not shown) | -9.55
O=C(NCC(c1cccnc1)N1CCN(c2ccc(F)cc2)CC1)c1cccc(Cl)c1 (stereo not shown) | -66.2
COc1ccc2occ(C(=O)c3ccc(N)cc3)c2c1 | 2.02
COc1cc(C(=S)N2CCC(Cc3ccccc3)CC2)ccc1OCC(N)=O | -46.8
O=C(C[n+]1ccccc1)N/N=C/c1cccs1.[Cl-] | 12
COc1ccc(CNC(=O)Cc2nn(C)c(=O)c3ccccc23)cc1 | -14.2
CN1C(CC(=O)c2ccccc2)CCCC1CC(O)c1ccccc1 (stereo not shown) | -82.4
Cc1cc(N2CCN(C)CC2)nc2ccc(NC(=S)N3CCOCC3)cc12 | -15.4
O=C(CSC1CC(=O)N(c2ccc(C(=O)O)cc2)C1=O)Nc1ccc2ccccc2c1 (stereo not shown) | 15.8
CCOC(=O)c1ccc(-n2c(CN3CCN(CCO)CC3)nc3ccc([N+](=O)[O-])cc3c2=O)cc1 | -25.1
O=C(CSc1ccccn1)Nc1cccc(NC(=O)CSc2ccccn2)n1 | -11.9
COc1ccccc1/C=C/[C@@H]1C[C@H]2CN(Cc3cccc(Cl)c3)C(=O)[C@]23CCCN13 | -75.4
O=C(NCCc1c[nH]c2ccccc12)C1CCN(Cc2ccc(Br)cc2)CC1 | -54

SMILES | hERG current change (%, negative = inhibition) at 10uM [%]
COC(=O)c1sc2nc(SCC(=O)N(C)c3ccccc3)n(N)c(=O)c2c1C | 27.4
Cc1nc2ccc(Cl)cc2c(=O)n1-c1ccccc1Cl | 5.06
O=C(/C=C/c1ccc(Cl)c([N+](=O)[O-])c1)Nc1cccnc1 | -17.3
COc1ccc(NC(=O)CSc2nnc3ccc(-c4ccncc4)nn23)cc1 | -30.9
O=c1c2ccccc2nc(SCc2nnc(-c3ccccc3Br)o2)n1-c1ccccc1 | -1.38
CC(C)N1CCc2c(sc(NC(=O)Cc3ccccc3)c2C#N)C1.Cl | -16
CC(C)CN1CCN(Cc2cccc3ncccc23)CC1CCO (stereo not shown) | -2.49
O=C(c1ccc(C(F)(F)F)cc1)C1CCCN(C(=O)CCc2cnccn2)C1 (stereo not shown) | -15.1
COc1ccc2cc3cc(C(=O)NCCN4CCc5ccccc5C4)sc3nc2c1 | -32.9
Cc1ccc(C2CC(c3cccs3)=NN2C(=O)CSc2nc(=O)n3ccc(C)cc3n2)cc1 (stereo not shown) | -46.3
COc1cc(C(=O)Nc2ccc(C(=O)c3cccs3)cc2)cc(OC)c1OC | -10.1
COc1ccc(CNC(=O)C2CCN(c3nn4c(=O)cc(C)nc4s3)CC2)cc1 | -4.51
CCOC(=O)c1c(C)[nH]c(C)c1S(=O)(=O)N(C)CC(=O)Nc1cc(C)ccc1OC | -24.7
Cc1nn(C)c(C)c1S(=O)(=O)N1CCCC(C(=O)N2CCN(c3ccccc3)CC2)C1 (stereo not shown) | -27.6
CCN(CC)CCCNC(=O)c1cc(-c2ccccc2)c(N2CCCCC2)s1 | -51.7
N=c1occ(C(=O)c2cc(F)ccc2O)cc1C(=O)NC1CCCCC1 | 0.995
Cc1cccc(OCC(=O)Nc2ccc3oc(=O)ccc3c2)c1 | 8.55
Cc1nn(C)cc1CN1CCCC(C(=O)c2ccc(-c3ccccc3)cc2)C1 (stereo not shown) | -45.4
Cc1ccc(OCC(=O)Nc2ccc3c(c2)nc(CCN2CCOCC2)n3C)cc1 | -51.3
CCN(CC)CCNC(=O)c1cn(CC)c2ccc(S(=O)(=O)N3CCc4ccccc4C3)cc2c1=O | -59.4
C=CCc1cc(Cl)ccc1OCCN1CC(C)OC(C)C1.O=C(O)C(=O)O (stereo not shown) | -53.1
Cc1ccc(C(=O)N/C(=C\c2cccs2)C(=O)N2CCCCCC2)cc1 | -50.7

SMILES | hERG current change (%, negative = inhibition) at 10uM [%]
CC1CC(C)CN(C(=O)CSCC(=O)O)C1 (stereo not shown) | 1.3
Cc1ccc(C(C)C)c(OCCCn2ccnc2C)c1.O=C(O)C(=O)O | -63.8
O=C(CN1C(=O)NC2(CCOc3ccccc32)C1=O)c1ccc(Cl)cc1 (stereo not shown) | -43.5
O=C1CC(c2ccco2)CC(O)=C1C=NCCN1CCNCC1 (stereo not shown) | 2.1
Fc1ccc2[nH]c3c(NCCN4CCOCC4)ncnc3c2c1 | -16.8
c1ccc(Nc2ccccn2)nc1 | 7.19
COC(=O)CSc1nc2nc(C)cc(C)n2n1 | 4.29
Cn1c(N)c(C(=O)COC(=O)/C=C/c2ccc(OC(F)F)cc2)c(=O)n(C)c1=O | 3.23
O=C(NCC(O)c1ccc([N+](=O)[O-])cc1)C(c1ccccc1)c1ccccc1 (stereo not shown) | -46.2
COc1ccc([N+](=O)[O-])cc1N(CC(O)Cn1nnc2ccccc21)S(=O)(=O)c1ccc(C)cc1 (stereo not shown) | -29.4
COc1cc(-c2nc(-c3cccc(C)c3)no2)cc(OC)c1OC | 0.668
c1ccc2[nH]c(CSc3nnc(-c4ccncc4)o3)nc2c1 | -24.8
c1ccc(N=Nc2ccc3cccccc2-3)cc1 | 8.38
CC(=O)OC1(c2ccccc2)CCN(C)CC1(C)C.Cl (stereo not shown) | 35.4
O=S1(=O)N=C(N2CCN(c3ccc(F)cc3)CC2)c2ccccc21 | -8.87
CS(=O)(=O)N1CCN(C2CCN(Cc3ccccc3)CC2)CC1 | -1.48
COc1cc2sc3ccc(C#Cc4ccccn4)cc3c(=O)c2cc1OC | 14.9
COC(=O)c1c(C)oc2ccc(NS(=O)(=O)c3cccs3)cc12 | -2.42
Cc1c(Cl)c([N+](=O)[O-])nn1CCCC(=O)Nc1cccnc1 | -2.96
Cc1c(Cl)c([N+](=O)[O-])nn1CC(=O)N1CCCC1 | -4.86
CC(=O)NS(=O)(=O)c1ccc(NC(=S)NC(=O)c2ccco2)cc1 | 2.54
O=C(Cc1cccc2ccccc12)NCC1CCCO1 (stereo not shown) | -5.85

SMILES | hERG current change (%, negative = inhibition) at 10uM [%]
CCOC(=O)C1CCCN(Cc2cc(=O)oc3cc(C)c(C)cc23)C1 (stereo not shown) | -19.3
Cc1ccc(NC(=O)CCC(=O)Nc2ccc(C)cc2)cc1 | 12.2
COCc1ccc(CN2CCC(n3nccc3NC(=O)CCCc3ccccc3)CC2)o1 | 21.5
C=CCCc1ccc(C#N)c(SCc2c(C(=O)OCC)c3cc(OC(C)=O)c(Br)cc3n2C)n1 | -1.18
CC(=O)c1cn(CC(=O)Nc2ccccc2F)c2ccccc12 | 2.54
CC1CCN(C(=O)CSc2nnc(-c3ccncc3)n2C)CC1 | 6.41
CCOc1ccc(N2C(=O)Nc3ccc(Br)cc3C2(O)C(=O)NC(C)C)cc1 (stereo not shown) | 8.92
CCN1CCN(S(=O)(=O)c2ccc(Cl)c(C(=O)Nc3ccccc3N3CCCCC3)c2)CC1 | 12.8
CCN(CC(=O)Nc1ccc(NC(C)=O)cc1)C(=O)c1ccc(NC2CC2)c([N+](=O)[O-])c1 | -46.1
O=C(CSc1nc2c(c(=O)n1-c1ccc(F)cc1)SCC2)NCC1CCCO1 (stereo not shown) | -2.45
COc1ccccc1NNC(=O)C(O)(c1ccccc1OC)c1ccccc1OC | 20.2
CC1CN(CCOc2ccc(Cl)cc2Cl)CC(C)O1.O=C(O)C(=O)O (stereo not shown) | -24.6
Cc1nc2ccccn2c1CN(C)C(=O)C1CCC(=O)N(Cc2cccc(F)c2)C1 (stereo not shown) | -80.2
Cn1c(=O)cc(OCC(=O)NCCCN2CCN(c3ccccc3F)CC2)c2ccccc21 | -45.4
CC(C)CC(=O)Nc1ncnc2c1C(=O)CC(C)(C)C2 | -0.157
CCOc1cc(C2C(C(=O)OC)=CN(C3CCCC3)C=C2C(=O)OC)cc(Br)c1O | -1.51
CCOC(=O)c1ccc(N=Cc2nc3ccccc3n2C)cc1 | 7.61
COc1ccc(C(CCNCc2ccc(N(C)C)cc2)C(C)C)cc1 (stereo not shown) | -40.5
COc1cccc(C(=O)OCCN2CCOCC2)c1.Cl | 6.33
